Compounds with a hit are over-represented: about 19% of the library has one in this group of screens.
DT40 TDP1 no CPT: qHTS for Inhibitors of human tyrosyl-DNA phosphodiesterase 1 (TDP1): qHTS in cells in absence of CPT; DT40 Tdp1-/- hTDP1 cells, no CPT, ATP luminescence, 48 h; Potency, µM (titrated, usually from 46.2 µM), for the others: at the top dose activity change, negative = growth inhibition, actives largely listed as inhibitors; 420,000 tested, 15% active; also: potency is read from the fitted curve at half-maximal effect; % is scaled to controls: 0 for no effect and ±100 for the full control effect; nearly all actives have a fitted effect of over 55% in size
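A cellular qHTS used chicken DT40 cells lacking endogenous Tdp1 but carrying stably transfected human TDP1. Compounds were applied without camptothecin, and cell growth kinetics were judged by ATP-dependent luminescence after ≥48 hr.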
MCF10A rerep: induces DNA re-replication in MCF 10a normal breast cells. MCF 10A DNA re-replication, Hoechst nuclear intensity, 48 h. Potency, µM (series often up to 46.1 µM), inactives show top-dose activity, positive = re-replication, most hits filed as activators. 350,000 tested, 2.9% active. AID 624296; also: potency is read from the fitted curve at half-maximal effect; % of control where 0% means no effect; nearly all actives have a fitted effect of over 50% in size
IL1B secr inh: inflammasome signaling inhibition, IL-1 beta readout; AID 743279; 360,000 tested, 4.7% active; activity change, % at 57.5 µM; THP-1 LPS/ATP IL-1B secretion, AlphaLISA, 16 h; hits give low values; in the data active = activity change below about -50%; inconclusive = mostly about -30% to -49%; also: % is scaled to controls: 0 for no effect and ±100 for the full control effect
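THP-1 cells pretreated 1 hr with compounds (up to 57.5 uM final), then stimulated with LPS (250 ng/mL final) plus ATP (1.25 mM final); secreted IL-1B measured by AlphaLISA after 16 hr, decreased signal indicating inhibition.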
Chronic BCR inh: inhibitors of chronic active B-cell receptor signaling; Potency, µM (doses to about 46.1 µM), for inactives: top-dose activity change, negative = inhibition, hits mostly inhibitors; ABC-DLBCL IkBa-CBG/CBR reporter, luminescence ratio, 4 h; 340,000 tested, 0.05% active; active = well fitted inhibition curve with a large enough effect in the signal ratio, with a control signal flat, not every such curve was filed as active; inconclusive = small, poorly fitted or top-dose-only effect, or effect the other way, or a change in a side signal; the % refers to the signal ratio;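 also: potency is read from the fitted curve at half-maximal effect; plate controls were basal doxycycline-induced cells for no effect and cells given 10 µM MG132 for full effect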
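Compounds up to 46 uM were incubated four hours with TMD8 cells whose green CBG68 luciferase is fused to IkappaBalpha; red CBR luminescence normalised the signal, and concentration-effect curves were fitted to fusion, red and ratio data.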
SW480 rereplic: DNA re-replication induction in SW480 cells | SW480 DNA re-replication, Hoechst DNA content imaging, 48 h | Potency, µM (series often up to 46.1 µM), without a hit: at the highest dose re-replication activation, most hits filed as activators | 340,000 tested, 1.8% active | AID 624297; also: potency is read from the fitted curve at half-maximal effect; % of control where 0% means no effect; nearly all actives have a fitted effect of over 55% in size
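Compounds, transferred as 23 nL by pin tool, were incubated with cells for 48 hr; DNA content per nucleus was then quantified by Hoechst staining and fluorescence plate imaging.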
DT40 TDP1 CPT: DT40-hTDP1 cell growth loss with CPT | chicken DT40 Tdp1-/-;hTDP1 cells + 20 nM CPT, ATP luminescence, 48 h | 420,000 tested, 12% active | Potency, µM (highest dose often 46.2 µM), for the others: at the highest dose activity change, negative = growth inhibition, usual class: inhibitors; also: potency is read from the fitted curve at half-maximal effect; % is scaled to controls: 0 for no effect and ±100 for the full control effect; nearly all actives have a fitted effect of over 55% in size
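Cell growth measured by CellTiter-Glo luminescence after a minimum 48 h, 37 C compound exposure with 20 nM CPT in Tdp1-knockout DT40 cells stably expressing hTDP1, seeded 400/well; qHTS titration format.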
Active calls of the source: *; [ ] = dose if it differs, or a comment. Unless noted, calls follow the shape of the dose curve; as a rule, active = well fitted curve in the direction sought with a large enough effect; inconclusive = small, poorly fitted or top-dose-only effect, or another doubt; inactive = no such curve, though single readings can be large; an effect the other way counts as inactive or inconclusive.

What do the screens show for `C=C(C)C1Cc2c(ccc3c2OC2COc4cc(OC)c(OC)cc4C2C3=O)O1` (configuration not stated)?
DT40 TDP1 no CPT: 0.1µM*; DT40 TDP1 CPT: 0.052µM*

Results for COC(=O)c1cn(Cc2ccc(F)cc2)c2ccccc12 ?
DT40 TDP1 no CPT: -25%; IL1B secr inh: 3; DT40 TDP1 CPT: inconclusive

Results for CCN(CC)c1ccc(C=C2C(=O)NC(=S)NC2=O)cc1 ?
DT40 TDP1 no CPT: 15µM*; MCF10A rerep: inconclusive; IL1B secr inh: -97*; Chronic BCR inh: -9%; SW480 rereplic: 144%; DT40 TDP1 CPT: inconclusive

What do the screens show for `Cc1cccc(N2C(=O)NC(=O)/C(=C\C=C\c3ccco3)C2=O)c1`?
DT40 TDP1 no CPT: 8.2µM*; MCF10A rerep: 15µM*; IL1B secr inh: -96*; Chronic BCR inh: 1%; SW480 rereplic: inconclusive; DT40 TDP1 CPT: 2.9µM*

What do the screens show for `C=C1C(=O)OC2C1CCC(C)C1(O)C=CC(=O)C21C` (configuration not stated)?
DT40 TDP1 no CPT: 2.3µM*; MCF10A rerep: inconclusive; IL1B secr inh: -109*; SW480 rereplic: inconclusive; DT40 TDP1 CPT: 2.6µM*

What do the screens show for `CC(C)C[C@H](NC(=O)c1[nH]cnc1C(=O)N[C@H](C)c1ccccc1)C(=O)OC(C)(C)C`?
DT40 TDP1 no CPT: 18µM*; MCF10A rerep: inconclusive; IL1B secr inh: -55*; Chronic BCR inh: inconclusive; SW480 rereplic: inconclusive; DT40 TDP1 CPT: inconclusive

How did COc1ccc(CCNC2CCCCCC2)cc1 do in these assays?
DT40 TDP1 no CPT: inconclusive; MCF10A rerep: 16%; IL1B secr inh: 5; Chronic BCR inh: 0%; SW480 rereplic: 3.3µM*; DT40 TDP1 CPT: inconclusive

How did CC(C)CCn1c(=O)c(C(=O)NCc2ccco2)c(O)c2ccccc21 do in these assays?
DT40 TDP1 no CPT: 9.2µM*; MCF10A rerep: 0%; IL1B secr inh: -4; Chronic BCR inh: 3%; SW480 rereplic: -6%; DT40 TDP1 CPT: inconclusive

What do the screens show for `CC(N)Cc1cn(Cc2ccccc2)c2ccccc12` (configuration not stated)?
DT40 TDP1 no CPT: 21µM*; MCF10A rerep: inconclusive; IL1B secr inh: -90*; Chronic BCR inh: inconclusive; SW480 rereplic: inconclusive; DT40 TDP1 CPT: inconclusive

How did Cc1ccc(N=Nc2c(O)[nH]c(=O)[nH]c2=O)cc1S(=O)(=O)Nc1ccc(Br)cc1 do in these assays?
DT40 TDP1 no CPT: -1%; MCF10A rerep: inconclusive; IL1B secr inh: 5; Chronic BCR inh: inconclusive; SW480 rereplic: 25%; DT40 TDP1 CPT: -13%

Results for COc1ccc2cc1Oc1ccc(cc1)C[C@H]1c3cc(c(OC)cc3CCN1C)Oc1c(OC)c(OC)cc3c1[C@@H](C2)N(C)CC3 ?
DT40 TDP1 no CPT: 23µM*; MCF10A rerep: -13%; IL1B secr inh: inconclusive; Chronic BCR inh: 0%; SW480 rereplic: inconclusive; DT40 TDP1 CPT: inconclusive

Results for Cc1c(CC(=O)N2C[C@H]3C[C@@H](C2)c2cccc(=O)n2C3)c(=O)oc2cc(O)c(Cl)cc12 ?
DT40 TDP1 no CPT: 7%; MCF10A rerep: 88%; IL1B secr inh: -13; Chronic BCR inh: -5%; SW480 rereplic: inconclusive; DT40 TDP1 CPT: 24%

What do the screens show for `CCOc1cc(/C=N/NC(=O)c2ccc(N(C)S(=O)(=O)c3ccccc3)cc2)ccc1OC`?
DT40 TDP1 no CPT: 21µM*; MCF10A rerep: 2%; IL1B secr inh: -8; Chronic BCR inh: inconclusive; SW480 rereplic: -2%; DT40 TDP1 CPT: inconclusive

What do the screens show for `O=C(c1ccc2c(c1)N(Cc1ccc(F)cc1Cl)C(=O)c1ccccc1S2)N1CCC2(CC1)OCCO2`?
DT40 TDP1 no CPT: 23µM*; Chronic BCR inh: inconclusive; DT40 TDP1 CPT: 23µM*

What do the screens show for `C=CCOC(=O)C1C(C(=O)O)C2(Cl)C(Cl)=C(Cl)C1(Cl)C2(Cl)Cl` (configuration not stated)?
DT40 TDP1 no CPT: -11%; MCF10A rerep: 10%; IL1B secr inh: -5; SW480 rereplic: -1%; DT40 TDP1 CPT: inconclusive

How did CCC(C(N)=O)N1CCCC1=O (configuration not stated) do in these assays?
DT40 TDP1 no CPT: -18%; MCF10A rerep: -3%; SW480 rereplic: -2%; DT40 TDP1 CPT: inconclusive

Results for CCOC(=O)c1ccc(Nc2nc(C(=O)OCC)nc3ccccc23)cc1 ?
DT40 TDP1 no CPT: 2.6µM*; MCF10A rerep: inconclusive; IL1B secr inh: -2; Chronic BCR inh: inconclusive; SW480 rereplic: -1%; DT40 TDP1 CPT: 5.8µM*

Results for CN1CC[C@@]2(C)c3cc(O)ccc3N(C)[C@@H]12 ?
DT40 TDP1 no CPT: 7.3µM*; MCF10A rerep: 16%; IL1B secr inh: -26; SW480 rereplic: 10%; DT40 TDP1 CPT: 5.8µM*

What do the screens show for `CC(Cc1ccccc1)NCC(=O)Nc1cc(N(C)C)nc2ccccc12` (configuration not stated)?
DT40 TDP1 no CPT: inconclusive; MCF10A rerep: 5%; Chronic BCR inh: 1%; SW480 rereplic: -46%; DT40 TDP1 CPT: inconclusive

How did COc1ccc2c(c1)C(NC(C)=O)CCc1cc(OC)c(OC)c(OC)c1-2 (configuration not stated) do in these assays?
DT40 TDP1 no CPT: 0.018µM*; MCF10A rerep: inconclusive; IL1B secr inh: 30; SW480 rereplic: 0.058µM*; DT40 TDP1 CPT: 0.0082µM*

Results for CN(C)c1ccc2c(c1)N=C(c1ccco1)OP2(=S)N1CCOCC1 (configuration not stated) ?
DT40 TDP1 no CPT: -28%; MCF10A rerep: inconclusive; IL1B secr inh: -18; Chronic BCR inh: inconclusive; SW480 rereplic: inconclusive; DT40 TDP1 CPT: -16%

How did O=C(c1ccc(Cl)cc1)C1CCCN(Cc2cccn2-c2cccnc2)C1 (configuration not stated) do in these assays?
DT40 TDP1 no CPT: 13µM*; MCF10A rerep: 24%; IL1B secr inh: -56*; Chronic BCR inh: -24%; SW480 rereplic: 14%; DT40 TDP1 CPT: inconclusive

Results for Oc1c(Br)cc(-c2ccccc2)cc1Br ?
DT40 TDP1 no CPT: -23%; MCF10A rerep: inconclusive; IL1B secr inh: -9; SW480 rereplic: 9%; DT40 TDP1 CPT: -10%

Results for Cc1cccc(NP(=O)(Oc2ccccc2)Oc2ccccc2)c1C ?
DT40 TDP1 no CPT: inconclusive; MCF10A rerep: inconclusive; IL1B secr inh: -89*; Chronic BCR inh: -4%; SW480 rereplic: inconclusive; DT40 TDP1 CPT: inconclusive

How did CCOP(=O)(/C(C#N)=C(\C)O)c1ccccc1 (configuration not stated) do in these assays?
DT40 TDP1 no CPT: inconclusive; MCF10A rerep: -2%; IL1B secr inh: 14; Chronic BCR inh: -3%; SW480 rereplic: -82%; DT40 TDP1 CPT: -21%

Results for Cc1cccc(N(C)C(=S)Oc2ccc3c(c2)CCC3)c1 ?
DT40 TDP1 no CPT: inconclusive; DT40 TDP1 CPT: 11%
